# Source: PubChem BioAssay AID1035475 (Broad Institute, 2014)
# Potency and affinity values are given separately. Inconclusive results are not listed. Unmarked numbers belong to inactive results.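 How the source made its calls: active means fluorescent signal drops by 40% or more, counted as a hit; inconclusive means no clear call, values can overlap the other calls; inactive means the rest, including any activity in the opposite direction.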
# Assay: blockers of FN fibrillogenesis by fibroblasts – AH1F cells, Alexa488-FN fluorescence, cherry-picks, dose response (AID 1035475);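 further: AH1F fibroblasts incorporating labeled fibronectin into their extracellular matrix; 0% = neutral control wells and -100% = wells without labeled fibronectin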
# Conditions: Alexa488-fibronectin deposition fluorescence, overnight; series mostly up to 35 µM; activity change, negative = inhibition: at the top concentration
row,SMILES,"activity change, negative = inhibition"
1,CO[C@H]1CN(C)C(=O)c2cc(NC(=O)Nc3ccc(Cl)c(Cl)c3)ccc2OC[C@H](C)NC[C@@H]1C,-15.6%
2,O=C(C[C@@H]1C[C@@H]2c3cc(NC(=O)c4ccc5c(c4)OCO5)ccc3O[C@@H]2[C@@H](CO)O1)NCc1ccc(Oc2ccccc2)cc1,-10.1%
3,COc1cccc(-c2ccc3c(c2)[C@@H]2[C@@H](CCN2S(=O)(=O)c2cccc(OC)c2)[C@@H](CO)N3)c1,-14.6%
4,C[C@@H]1CN([C@@H](C)CO)C(=O)c2cc(-c3ccccc3)cnc2O[C@H]1CN(C)Cc1ccccc1,22.7%
5,O=C(Nc1ccccc1F)N1C[C@@H]2[C@H](c3ccccc31)[C@H](CO)N2C(=O)C1CC1,28.6%
6,CC(C)NC(=O)N(C)C[C@H]1Oc2ccc(NC(=O)CCN3CCOCC3)cc2C(=O)N([C@H](C)CO)C[C@@H]1C,10.8%
7,CC1CN(C(=O)c2cc3c(=O)n4ccccc4nc3n2C)CC(C)O1 (stereo not given),-7.05%
8,C[C@H]1CN([C@@H](C)CO)C(=O)c2cc(NC(=O)CCCN(C)C)ccc2O[C@H]1CN(C)Cc1ccc(-c2ccccc2)cc1,-3%
9,C[C@@H]1CN([C@H](C)CO)C(=O)c2cc(NC(=O)CCCN(C)C)ccc2O[C@@H]1CN(C)Cc1ccc(-c2ccccc2)cc1,7.33%
10,COCC(=O)Nc1ccc2c(c1)C(=O)N(C)[C@H]1CC[C@H](CC(=O)NCc3ccccc3Cl)O[C@@H]1CO2,27.3% [at 30 µM]
11,COC(=O)C[C@H]1CC[C@@H]2[C@H](COc3ccc(NC(=O)Cc4cccs4)cc3C(=O)N2C)O1,10.4%
12,COc1cccc(CN2CCN(C(=O)c3ccc(-c4ccccc4)cc3)CC2)c1OC,-21.9%
13,CN1c2ccc(-c3ccccc3)cc2[C@@H]2[C@@H](CCN2C(=O)CN2CCOCC2)[C@H]1CO,17.3% [at 30 µM]
14,C[C@H](CO)N1C[C@H](C)[C@@H](CN(C)Cc2ccc(-c3ccccc3)cc2)Oc2ccc(NC(=O)C3CCCCC3)cc2C1=O,20.7%
15,CO[C@H]1CN(C)C(=O)c2cc(NC(=O)Nc3ccc(Cl)c(Cl)c3)ccc2OC[C@@H](C)NC[C@H]1C,19.8%
16,COc1cccc(-c2ccc3c(c2)[C@H]2[C@H](CCN2S(=O)(=O)c2cccc(OC)c2)[C@@H](CO)N3)c1,-7.81%
17,CN(C)C(=O)c1ccc(-c2ccc3c(c2)[C@@H]2[C@@H](CCN2C(=O)c2ccc(F)cc2)[C@H](CO)N3C)cc1,38.9%
18,O=S(=O)(c1ccccc1F)N1CC[C@@H]2[C@H](CO)Nc3ccc(-c4cccc(F)c4)cc3[C@@H]21,21.5%

row,SMILES,"activity change, negative = inhibition"
1,C[C@@H]1CN([C@@H](C)CO)C(=O)c2cc(NC(=O)CCCN(C)C)ccc2O[C@@H]1CN(C)Cc1ccc(-c2ccccc2)cc1,22.1%
2,C[C@H]1CN([C@@H](C)CO)C(=O)c2cc(-c3ccccc3)cnc2O[C@@H]1CN(C)Cc1ccccc1,41.3%
3,N#C[C@H]1[C@@H](c2ccccc2C2=CCCCC2)[C@@H](CO)N1S(=O)(=O)c1ccccc1,19.1%
4,C[C@@H]1CN([C@H](C)CO)C(=O)c2cc(NC(=O)C3CCCCC3)ccc2O[C@H]1CN(C)Cc1ccc(-c2ccccc2)cc1,6.62%
5,COc1ccc(-c2csc(CCn3nc(C)cc3C)n2)cc1OC,-6.87%
6,O=C(CC1Nc2ccccc2NC1=O)Nc1ccc2c(c1)OCO2 (stereo not given),5.64%
7,CCCc1cc(C(=O)OC)c(NC(=O)CCC(=O)O)s1,-15.6%
8,COC(=O)C[C@@H]1CC[C@@H]2[C@@H](COc3ccc(NC(=O)Cc4cccs4)cc3C(=O)N2C)O1,1.6%
9,C[C@@H]1CN([C@H](C)CO)C(=O)c2cc(-c3ccccc3)cnc2O[C@H]1CN(C)C(=O)c1cccc(F)c1,27.5%
10,C[C@@H]1CN([C@H](C)CO)C(=O)c2cc(NC(=O)C3CCCCC3)ccc2O[C@@H]1CN(C)Cc1ccc(-c2ccccc2)cc1,4.74%
11,CO[C@H]1CN(C)C(=O)c2ccc(NC(=O)Nc3cc(Cl)cc(Cl)c3)cc2OC[C@H](C)NC[C@@H]1C,5.11%
12,CO[C@@H]1CN(C)C(=O)c2ccc(NC(=O)c3ccc(-c4ccccc4)cc3)cc2OC[C@H](C)NC[C@H]1C,-4.34% [at 30 µM]
13,CCN(Cc1ccncc1)C(=O)c1ccc2c(c1)S(=O)(=O)c1ccccc1C2=O,-11.4%
14,Fc1cnc(N2CCN(c3ccccc3)CC2)nc1N1CCN(c2ccccc2)CC1,-16.8%
15,C[C@H]1CN([C@@H](C)CO)C(=O)c2cccc(NC(=O)Nc3ccc(C(F)(F)F)cc3)c2O[C@@H]1CN(C)C(=O)Nc1cccc2ccccc12,18.8%
16,C[C@H](CO)N1C[C@H](C)[C@H](CN(C)C(=O)Nc2cccc3ccccc23)Oc2c(NC(=O)Nc3ccc(C(F)(F)F)cc3)cccc2C1=O,14.8%
17,COc1cccc(S(=O)(=O)N2CC[C@@H]3[C@H]2c2cc(-c4ccc(C#N)cc4)ccc2N[C@@H]3CO)c1,-9.22%
